# Laboratory results taken from PubChem BioAssay AID1063 (University of Pittsburgh Molecular Library Screening Center, 2008).
# The campaign covered roughly 200,000 compounds. About 18,000 (9%) were called active. No stated cut-off is given here; in the data, active means inhibition above about 50%; inactive means the rest. The list comes from a sample in which actives are over-represented; it also holds similar structures and randomly drawn compounds.
# Experiment: antileishmanial activity against promastigotes – primary screen (AID 1063);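 further: promastigotes grown with compound for 44 hours at 28 °C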
# Settings: Leishmania major promastigotes, resazurin fluorescence viability; at 10 µM; hits give high values
row,SMILES,inhibition
1,O=C(CC(O)(C(F)(F)F)C(F)(F)F)Nc1ccc(Cl)c(Cl)c1,100% (active)
2,CCOC(=O)c1c(-c2cccc(C)c2)csc1NC(=O)c1c(-c2ccccc2)noc1C,1.98% (inactive)
3,COc1ccc(C2CC(c3cccs3)=NN2C(=O)CSc2nnc(N)s2)cc1OC (stereo not drawn),2.75% (inactive)
4,CCOc1cc(/C=N/NC(=O)c2ccc(CSc3nncn3C)cc2)ccc1OCC(=O)N1CCOCC1,-1.61% (inactive)
5,CC(=O)c1cnc(SCC(=O)O)nc1C,-12.2% (inactive)
6,CCC(C)NC(=O)c1nn(C)c(=O)c2ccccc12 (stereo not drawn),0.91% (inactive)
7,CN1CCN(C(c2cc3cc4c(cc3[nH]c2=O)OCCO4)c2nnnn2C2CCCC2)CC1 (stereo not drawn),-6.88% (inactive)
8,CS(=O)(=O)N(CC(=O)N/N=C/c1ccccn1)c1ccc(Oc2ccccc2)cc1,32.9% (inactive)
9,COc1ccc(NC(=O)/C(C#N)=C\c2cc(OC)c(OCc3ccc(C(=O)O)cc3)cc2Br)cc1,4.82% (inactive)
10,O=C(COC(=O)c1ccccc1C(=O)N1CCN(c2ccccc2)CC1)NCc1ccccc1,-2.49% (inactive)
11,O=C1/C(=C\c2ccccc2Cl)SC(=S)N1CCC(=O)N1CCCc2ccccc21,97.9% (active)
12,CC(=O)Nc1ccccc1NC(=O)c1cc(C)cc(C)c1,-0.58% (inactive)
13,O=C(CC1CCCCC1)NCc1ccco1,-0.08% (inactive)
14,O=C(CNC1CCCCC1)NCC1(c2ccccc2)CCCC1,19.4% (inactive)
15,CNC(=O)NC(=O)C(C)N1CCN(C/C=C/c2ccccc2)CC1 (stereo not drawn),9.45% (inactive)
16,Cc1ccc(N(C(=O)Cc2cccs2)C(C(=O)NCC2CCCO2)c2ccncc2)cc1 (stereo not drawn),3.99% (inactive)
17,COc1cc(NC(=S)NCc2ccc(S(N)(=O)=O)cc2)cc(OC)c1,11.8% (inactive)
18,Cn1c(-c2sccc2OCc2cccc(C(F)(F)F)c2)n[nH]c1=S,14.1% (inactive)
19,COc1ccc(CCNC(=O)COC(=O)C2CCCCC2)cc1,-2.53% (inactive)
20,Cc1nc(-c2ccccc2)sc1C(=O)/C=C/c1ccccc1,48.9% (inactive)
21,COc1ccccc1NC(=O)CCSc1nnc(-c2ccc(O)cc2)o1,-3.54% (inactive)
22,CC(C)(C)c1nc(NCC2CCCO2)c2nnn(Cc3ccccc3)c2n1 (stereo not drawn),2.46% (inactive)
23,CC1CCN(c2ccc(C(=O)NCc3ccc4c(c3)OCO4)cc2[N+](=O)[O-])CC1,1.95% (inactive)
24,OC(c1nnc(-c2ccccc2)o1)c1cccs1 (stereo not drawn),0.18% (inactive)
25,COc1ccc(C2c3[nH]c4ccccc4c3CCN2CCCn2cccn2)cc1C (stereo not drawn),16.8% (inactive)

row,SMILES,inhibition
1,O=C(NCCCCCCNC(=O)NCc1ccco1)NCc1ccco1,-3.59% (inactive)
2,O=C1CC(N2CCN(c3ccc(F)cc3)CC2)C(=O)N1c1ccccc1 (stereo not drawn),-0.81% (inactive)
3,CC(C)NC(=O)C(=O)NCCN1CCN(S(=O)(=O)c2ccc(Cl)cc2)CC1,-8.08% (inactive)
4,CCOc1ccc(S(=O)(=O)N(CC(=O)NCC(F)(F)F)Cc2ccco2)cc1,-5.48% (inactive)
5,CCc1ccc2ncc(C(=O)c3ccccc3)c(N3CCOCC3)c2c1,10.5% (inactive)
6,O=C(Nc1ccccc1)c1ccc2c(c1)OCO2,-3.43% (inactive)
7,COc1cccc(-n2c(=S)sc3c(=O)n(-c4ccccc4OC)c(SCC4OCCO4)nc32)c1,19.1% (inactive)
8,COCCOC(=O)C1=C(C)Nc2nc(C)nn2C1c1ccccc1 (stereo not drawn),1.25% (inactive)
9,CN(C(=O)CSc1nc(C2CC2)nc2ccccc12)c1nc(-c2ccccc2)cs1,54.6% (active)
10,CC(=O)Nc1ccc(OCCC[n+]2cccc(C(=O)[O-])c2)cc1,0.17% (inactive)
11,OC1CSc2nc3ccccc3n2C1 (stereo not drawn),0.82% (inactive)
12,COc1ccc(NC(=O)c2cccc(NC(=O)c3ccco3)c2)c(OC)c1,99.3% (active)
13,CC1(C)C2CC=C(/C=N/NC(=O)C3CC3)C1C2 (stereo not drawn),99.3% (active)
14,O=C(NNC1=NCCC1)c1cccc(S(=O)(=O)N2CCCCC2)c1,-5.29% (inactive)
15,C/C(=C\c1ccco1)CN1CCC(N2CCC(C(=O)N3CCOCC3)CC2)CC1,77.8% (active)
16,CN(C)c1ccc(/C=N/Nc2cc(N3CCOCC3)nc(N3CCOCC3)n2)cc1,-7.95% (inactive)
17,COc1ccc(C(=O)Nc2nc(-c3ccc(S(=O)(=O)N4CCOCC4)cc3)cs2)cc1,80.4% (active)
18,O=C(CN1CCCCCC1)NCCN1C(=O)S/C(=C\c2ccccc2Cl)C1=O,1.89% (inactive)
19,CCOC(=O)C1=C(CNC2CCCCC2)NC(=O)NC1c1cc(C)ccc1C (stereo not drawn),47.4% (inactive)
20,Cc1ccc(C)c(N(CC(=O)NCc2ccco2)C(=O)CCC(=O)Nc2ccccn2)c1,53.3% (active)
21,CC(=O)Nc1cccc(/C(C)=N/NC(=O)c2c(-c3ccccc3Cl)noc2C)c1,3.3% (inactive)
22,CCOC(=O)c1cc(-c2ccc(F)cc2)n(CC(=O)NCc2ccccn2)c1C,3.59% (inactive)
23,COC(=O)C1CCN(C(=O)c2cc(=O)[nH]c3ccccc23)CC1,-2.57% (inactive)
24,CN(C)CCNC(CC(=O)Nc1ccc(Cl)c(Cl)c1)C(=O)O (stereo not drawn),-6.23% (inactive)
25,CCOc1ccc(C(C)C)cc1S(=O)(=O)n1nc(C)cc1C,0.47% (inactive)

row,SMILES,inhibition
1,Cc1ccc(N2C(=O)C3CC3C2=O)cc1 (stereo not drawn),-5.37% (inactive)
2,O=C(Nc1cccnc1)c1ccc(Cl)c([N+](=O)[O-])c1,1.22% (inactive)
3,O=C(Cn1cc(-c2nnnn2-c2ccc(Cl)cc2)c(=O)c2ccccc21)c1ccccc1,-4.69% (inactive)
4,CC(=O)c1cccc(NC(=O)Nc2ccc(C)cc2)c1,-3.66% (inactive)
5,Cn1cnnc1Sc1ccc(CN2CCN(C3CCCC3)C(CCO)C2)o1 (stereo not drawn),-0.44% (inactive)
6,O=C(Nc1cccc(Cl)c1)c1cc([N+](=O)[O-])ccc1N1CCN(CCO)CC1,0.91% (inactive)
7,COCCN(C(=O)c1ccccc1F)c1c(N)n(Cc2ccccc2)c(=O)[nH]c1=O,-1.31% (inactive)
8,Cc1ccc(C)c(-n2ccnc2SCC(N)=O)c1,-3.12% (inactive)
9,COc1ccc(/C(N)=N/OC(=O)Cc2ccccc2)cc1,-6.43% (inactive)
10,CCc1ccccc1N1C(=O)C2C3CC(=O)C(c4ccccc43)C2C1=O (stereo not drawn),7.01% (inactive)
11,CN(C)/N=C/c1cn(-c2ccccc2)nc1-c1cccnc1,13.5% (inactive)
12,CN1CCN(C(=O)/C(=C\c2ccc3c(c2)OCO3)NC(=O)c2cccs2)CC1,-8.78% (inactive)
13,CC(C)(C)c1ccc(/C=C/C(=O)NC2CCS(=O)(=O)C2)cc1 (stereo not drawn),0.12% (inactive)
14,CCC(=O)Nc1cc(C(F)(F)F)ccc1N1CCCC1,-2.29% (inactive)
15,COC(=O)c1nn(-c2cccc(Cl)c2)ccc1=O,-3.04% (inactive)
16,CC1(C)CC(=O)c2c(n(S(=O)(=O)c3ccccc3)c3ccc(NS(=O)(=O)c4ccccc4)cc23)C1,98.6% (active)
17,CC(CC(=O)O)CC(=O)NNC(=O)c1cccc(Br)c1 (stereo not drawn),-4.63% (inactive)
18,CC1=C/C(=N\S(=O)(=O)c2ccccc2)C(C(C)C)=CC1=O,-0.21% (inactive)
19,CCN(CC)c1ccc2oc(=O)c(C)nc2c1,96.6% (active)
20,Cc1cccc(C)c1NC(=S)N(Cc1cccnc1)Cc1ccccc1Cl,93.8% (active)
21,O=C(C(Cc1ccccc1)n1cccc1)N1CCN(C2CCCCC2)CC1 (stereo not drawn),83% (active)
22,Cc1cc(C)cc(NC(=S)NCc2ccc(F)cc2)c1,16.7% (inactive)
23,S=C(c1ccc(-c2ccccc2)o1)N1CCCCC1,12.2% (inactive)
24,CCOC(=O)c1c(NC(=O)C2CCN(S(=O)(=O)c3ccc(Cl)cc3)CC2)sc2c1CCCC2,6.41% (inactive)
25,NC(=O)COC(=O)c1cc(S(=O)(=O)N2CCN(c3ccccc3)CC2)ccc1Cl,-1.75% (inactive)

row,SMILES,inhibition
1,Cc1cc(C)nc(/N=C2\NC(=O)CC(C(=O)O)N2c2ccc(Cl)cc2Cl)n1 (stereo not drawn),-2.66% (inactive)
2,CN(C)c1nnnn1-c1ccc(Cl)cc1,2.19% (inactive)
3,CCOc1ccc(-c2n[nH]c(C)c2-c2ccccn2)c(O)c1,5.25% (inactive)
4,C=CCn1c2ccccc2c2nnc(SCc3[nH]c(=O)[nH]c3C(=O)CCCCC(=O)OCC)nc21,4.8% (inactive)
5,S=C(NCCc1ccccc1)N1CCn2cccc2C1c1ccncc1 (stereo not drawn),81.9% (active)
6,CCOC(=O)COc1ccc([N+](=O)[O-])cc1,62.2% (active)
7,OCCNCc1cccc(OCc2ccccc2Cl)c1,88.8% (active)
8,CCn1c(CNc2ccc(OC)cc2)nnc1SCC(=O)c1ccc(OC)cc1,70.5% (active)
9,Cc1cccc(NC(=S)NC23CN4CN(CN(C4)C2)C3)c1,-0.78% (inactive)
10,Oc1ccc(-c2nncn2-c2ccccc2)cc1,-8.74% (inactive)
11,Cc1cccc(N2CCN(C(c3ccc(N(C)C)cc3)c3nnnn3C(C)(C)C)CC2)c1C (stereo not drawn),11.3% (inactive)
12,Cc1cccc(N=Nc2c(C)[nH]n(-c3ccccc3)c2=O)c1,-1.61% (inactive)
13,Cc1nn(C)c(C)c1Sc1ccccc1N,-5.83% (inactive)
14,CS(=O)(=O)c1ccc2nc(NC(=O)c3ccc(Cl)nc3)sc2c1,3.2% (inactive)
15,COc1ccc(C(=O)OCC(=O)NCC2CCCO2)cc1[N+](=O)[O-] (stereo not drawn),-1.01% (inactive)
16,Cn1c(C(=O)NCCN2CCc3ccccc3C2)cc2c(=O)[nH]c3ccccc3c21,11.6% (inactive)
17,O=[N+]([O-])c1cccc(S(=O)(=O)N2CCCCCC2)c1,36.7% (inactive)
18,CC1CCCN(C(C(=O)Nc2ccc(C(C)C)cc2)c2ccc3c(c2)OCO3)C1 (stereo not drawn),26.3% (inactive)
19,CCOC(=O)C1CCCN(C(=O)/C=C/c2ccc(OC)cc2)C1 (stereo not drawn),7.27% (inactive)
20,CN1CCN(c2ccc(S(=O)(=O)Nc3ccccc3)cc2[N+](=O)[O-])CC1,63.2% (active)
21,C=CCn1c(SCc2c(C(=O)OC)sc(N)c2C(=O)OC)nnc1-c1ccc(Cl)cc1,50.9% (active)
22,NC(=O)COc1ccc(C23CC4CC(CC(C4)C2)C3)cc1,2.36% (inactive)
23,O=C1c2oc3ccc(Br)cc3c(=O)c2C(c2cccc(F)c2)N1CCO (stereo not drawn),-1.54% (inactive)
